From PubChem
Cycloheximide cs: counter-screen for Shiga toxin inhibitors: cycloheximide protein synthesis inhibition; cell reporter, cycloheximide protein synthesis inhibition counterscreen; AID 2314; max response, %; hit rate 12% among 300,000; in the data active = max response mostly above about 13%, no sharp cut-off; inactive = mostly below about 14%; also: read at 38.3 µM for the half of the compounds with a filed dose; 0% is about no effect
LmPK inh: blocks Leishmania mexicana pyruvate kinase activity; Q27686; purified LmPK, Kinase-Glo ATP luminescence, 1 h; Potency, µM (doses to about 57.5 µM), for the others: top-dose activity change, negative = inhibition, actives largely listed as inhibitors; hit rate 0.37% among 290,000; active = well fitted curve in the direction sought with a large enough effect; inconclusive = small, poorly fitted or top-dose-only effect, or another doubt; inactive = no such curve, though single readings can be large; an effect the other way counts as inactive or inconclusive; also: potency is read from the fitted curve at half-maximal effect; % is scaled to controls: 0 for no effect and ±100 for the full control effect
Target sequence (Q27686 whole entry, looked up): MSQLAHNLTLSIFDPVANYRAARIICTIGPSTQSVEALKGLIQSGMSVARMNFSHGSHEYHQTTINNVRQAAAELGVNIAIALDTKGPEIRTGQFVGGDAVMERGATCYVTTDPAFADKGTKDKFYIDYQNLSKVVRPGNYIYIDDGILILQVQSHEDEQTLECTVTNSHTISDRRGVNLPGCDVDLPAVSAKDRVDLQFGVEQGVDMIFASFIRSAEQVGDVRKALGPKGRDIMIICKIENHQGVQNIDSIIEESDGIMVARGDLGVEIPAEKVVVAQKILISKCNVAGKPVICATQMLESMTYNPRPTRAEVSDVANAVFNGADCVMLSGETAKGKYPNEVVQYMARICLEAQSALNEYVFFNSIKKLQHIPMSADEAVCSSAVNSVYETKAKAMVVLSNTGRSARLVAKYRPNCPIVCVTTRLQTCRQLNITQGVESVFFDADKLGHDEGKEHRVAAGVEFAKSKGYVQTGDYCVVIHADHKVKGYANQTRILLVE
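Purified LmPK (0.1 nM) with 0.5 mM PEP and 0.1 mM ADP in imidazole buffer pH 7.2 with MgCl2/KCl, 1 h at room temperature. ATP formed was read by luciferase luminescence and normalized to no-enzyme and uninhibited controls.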
NS1 inh: influenza NS1 inhibition; AID 2326; hit rate 0.4% among 270,000; Potency, µM (top dose mostly 46.1 µM), for inactives: at the top dose activity, positive = more growth; also: potency is read from the fitted curve at half-maximal effect; actives are rising curves; nearly all actives have a fitted effect of over 50% in size
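Read-out: OD600 growth recovery of NS1-expressing budding yeast. Cells grown overnight at 30C in -URA glucose medium, washed, resuspended and diluted 1:100 in 2% galactose assay medium, pH 6.0. Same strain lacking NS1 served as positive control.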
Shiga toxin inh: inhibitors of Shiga toxin in Vero cells | Vero cells, Shiga toxin protein synthesis inhibition reporter | inhibition, % at 38.7 µM | hit rate 9.2% among 290,000 | AID 2315; in the data active = inhibition mostly above about 28%, no sharp cut-off; inactive = mostly below about 43%; also: 0% is about no effect
TbPYK inhibitor: blocks Trypanosoma brucei pyruvate kinase; Q57TT1; TbPYK enzyme, Kinase-Glo Plus ATP luminescence, 45 min; Potency, µM (titrated, usually from 76.8 µM), for the others: at the top dose activity, negative = inhibition, usual class: inhibitors; hit rate 0.12% among 410,000; active = well fitted curve in the direction sought with a large enough effect; inconclusive = small, poorly fitted or top-dose-only effect, or another doubt; inactive = no such curve, though single readings can be large; an effect the other way counts as inactive or inconclusive; also: potency is read from the fitted curve at half-maximal effect; % is scaled to controls: 0 for no effect and ±100 for the full control effect; nearly all actives have a fitted effect of over 50% in size
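Glycolytic pyruvate kinase of T. brucei was incubated with substrate, test compound and 130 uM ADP for 45 minutes at room temperature. Luminescent Kinase-Glo Plus signal was measured after 10 minutes.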
SARS PLP yeast: inhibitors of SARS-CoV papain-like protease in yeast; hit rate 0.19% among 330,000; Potency, µM (top dose mostly 32.9 µM), for inactives: at the top dose activity, positive = growth rescue, hits mostly activators; AID 485353; S. cerevisiae expressing SARS-CoV PLpro, growth rescue; also: potency is read from the fitted curve at half-maximal effect; 0% is about no effect; nearly all actives have a fitted effect of over 55% in size
Active calls of the source: *; ? = inconclusive; / = no result shown; [ ] = dose if it differs, or a comment. The entries come from a sample that favours hits as a whole. Unless noted, calls follow the shape of the full dose curve.

SMILES | Cycloheximide cs | LmPK inh | NS1 inh | Shiga toxin inh | TbPYK inhibitor | SARS PLP yeast
O=C(CCl)N(C/C=C/c1ccccc1)c1ccc2c(c1)OCCO2 | 52.0* | 0.7% | / | 164.4* | -6.5% | -7.5%
Cc1ccc(C2=NNC(c3ccc(Cl)cc3)=Nc3ccccc32)o1 | 7.4 | 2.4% | ? | 15.6 | 15.2% | -0.7%
COc1ccccc1N1CCN(C(=O)CNC(=O)c2cn(-c3ccccc3OC)c(=O)c3ccccc23)CC1 | 14.5* | -5.4% | / | 26.4 | 1.5% | -0.7%
O=C(NC(O)C(=O)c1ccccc1)c1ccc(F)cc1 (configuration not stated) | -3.4 | -4.3% | -0.7% | 19.8 | 13.7% | 5.0%
Cc1ccc(S(=O)(=O)N(C)C)cc1NC(=O)CN1C(=O)NC2(CCCCCCC2)C1=O | 1.9 | -1.8% | 4.2% | -6.9 | -2.2% | 3.9%
CCOC(=O)c1sc(-c2ccc(F)cc2)cc1N | 45.7* | 12.6% | -4.4% | 125.1* | -3.9% | -11.6%
O=C(CCCn1c(=S)[nH]c2ccsc2c1=O)Nc1ccc2c(c1)OCCO2 | 39.0* | 0.9% | / | 98.4* | ? | 0.9%
COc1ccc(C(C)=O)cc1Cn1c(C)c(C(=O)NCc2cccc(C(F)(F)F)c2)sc1=O | / | / | / | / | -1.8% | /
[O-]/[N+](=C/c1cccnc1)c1ccc(Br)cc1 | 37.0* | 1.1% | -0.2% | 93.5* | -13.0% | 1.1%
Cc1ccccc1C(=O)NNC(=O)c1ccc(Br)cc1 | 41.7* | 4.6% | / | 83.9* | 3.5% | -2.1%
COc1ccc(C(=O)COC(=O)Cc2c[nH]c3ccccc23)c(OC)c1 | / | / | / | / | -1.8% | -20.0%
O=S(=O)(c1ccc(=S)[nH]c1)N1CCOCC1 | / | / | / | / | 7.94µM* | -36.4%
CCCNC(=O)c1cccc(COc2ccccc2OC)c1 | 49.9* | -7.4% | -2.4% | 123.3* | 2.7% | -1.2%
Cc1ccc2cc(-c3noc(C4CCCO4)n3)c(=O)[nH]c2c1 (configuration not stated) | 17.0* | 0.7% | 1.7% | 55.9 | -1.6% | 2.4%
O=S(=O)(c1ccc(Br)cc1)c1cnc2ccccc2n1 | 7.5 | -9.9% | / | -6.2 | 0.8% | -0.8%
O=C(CC1CCCCC1)NCc1ccc(Cl)cc1 | 27.2* | 4.3% | 7.0% | / | 1.9% | 1.6%
NS(=O)(=O)c1ccc(N=Nc2ccc(O)c3ncccc23)cc1 | 4.7 | -2.6% | 26.5% | -8.5 | -11.7% | 3.6%
COc1ccc(NC(=S)NCc2ccc(Cl)cc2)c(OC)c1 | 15.4* | -1.9% | ? | / | 0.9% | -2.3%
COc1cccc(C(=O)CCN[C@@H](C)[C@H](O)c2ccccc2)c1 | / | / | / | / | -7.0% | /
C#CCNC(=O)C1=C[C@H](c2ccc3c(c2)OCO3)C[C@H](OCc2ccc(CO)cc2)O1 | 18.3* | 2.7% | 0.0% | 19.7 | 0.9% | -3.0%
Cc1ncccc1C(=O)N1CCCC(c2cc(C(=O)Nc3ccc(C(C)(C)C)cc3)no2)C1 (configuration not stated) | / | / | / | / | -11.0% | /
O=C(Nc1ccc(N2CCOCC2)c(F)c1)c1cccs1 | 43.6* | -29.7% | -1.9% | 52.8* | -8.1% | -8.2%
CC(NS(=O)(=O)c1cccc(Cl)c1)C(=O)Nc1ccc(-c2nc3ccccc3s2)cc1 (configuration not stated) | 37.5* | 9.2% | 8.7% | 44.1 | -9.9% | -1.4%
Cc1cccc(NC(=O)CCSc2ccccn2)c1 | 74.8* | 2.2% | 2.4% | 74.0* | -5.6% | 8.4%
C/C(=N\N1CCCCC1)c1c(O)[nH]c(=O)[nH]c1=O | 18.0* | -3.5% | 5.0% | 9.6 | -0.6% | ?
SMILES | Cycloheximide cs | LmPK inh | NS1 inh | Shiga toxin inh | TbPYK inhibitor | SARS PLP yeast
CNc1ccc(N=Nc2cccc3ncccc23)cc1 | / | / | / | / | -9.3% | /
COc1cc(NC(=O)Nc2ccc3c(c2)OCO3)cc(OC)c1OC | 11.0 | -4.2%[11.5 µM] | / | 44.2 | 0.6% | 0.4%
O=C(O)c1cccc(S(=O)(=O)Nc2ccc([N+](=O)[O-])cc2O)c1 | -3.0 | 2.9% | 1.7% | -11.9 | 0.3% | 0.0%
O=C(c1ccncc1)N1CCC2(CCCN(c3ccccn3)C2)CC1 | / | / | / | / | -7.8% | /
CN(C)/C=C1/C(=O)N(c2ccc([N+](=O)[O-])cc2)N=C1c1ccccc1 | 34.2* | -2.9% | 0.8% | 82.7* | / | 6.5%
Fc1ccc(OCc2nc3ccccc3s2)cc1 | 52.5* | ? | / | 113.9* | -0.9% | 0.0%
O=C(Nc1ccc2c(c1)OCO2)Nc1ccc2c(c1)OCO2 | 29.4* | -0.9% | 6.8% | 75.3* | -6.5% | 0.4%
O=C(Nc1ccc2c(c1)OCCO2)c1ccc(Cl)cc1 | 28.1* | -4.1% | -21.9% | 41.6 | -6.8% | -4.7%
COCCn1c(C)cc(C(=O)COc2ccc(C)nc2[N+](=O)[O-])c1C | 17.9 | 1.8% | 7.6% | 57.3 | -20.4% | -1.0%
CC(C)=N/N=C(\N)SCc1ccccc1 | 18.6* | -1.8% | -5.1% | 59.6 | -5.0% | 2.5%
CCCCCC(=O)N1C[C@H](n2cc(-c3ccc(F)cc3)nn2)[C@@H](O)C[C@@H]1c1ccc(C)cc1 | / | / | / | / | -17.4% | /
Cc1ccc2cc(C=O)c(N3CCOCC3)nc2c1C | -2.8 | -0.6% | -28.5% | / | 1.8% | -10.3%
CCOC(=O)Cc1nc2ccccc2o1 | 15.2* | -0.8% | / | 52.8 | / | 0.4%
FC(F)(F)c1cccc(NCc2n[nH]c(=S)n2C2CCCCC2)c1 | -2.5 | ? | / | -5.1 | 12.6µM* | 11.6%
C/C(CC1CC2=C(CC1(C)C)C(C)(C)CCC2)=N\NC(N)=S (configuration not stated) | -1.8 | 4.0% | -70.8% | 15.8 | -11.3% | 11.2µM*
O=C(COCc1cc(-c2cccs2)on1)NC1CCCCC1 | 7.3 | -0.8% | -11.6% | -5.6 | 0.0% | -3.9%
c1ccc(SCCN2CCN(c3ccccc3)CC2)cc1 | 12.8* | -5.0% | -9.4% | 44.9 | 4.3% | -1.4%
CCCc1ccc2oc(C(=O)N3CCNC(=O)C3CC(=O)OC)c(C)c2c1 (configuration not stated) | 19.3* | -11.1% | -0.3% | -10.4 | -0.9% | -6.9%
CCOC(=O)/C(=C\c1ccccc1)NC(=O)c1ccccc1 | 19.5* | -0.4% | 3.3% | 40.6 | -1.2% | -0.3%
O=C(Nc1nc2ccc(F)cc2s1)c1nc(S(=O)(=O)Cc2ccccc2F)ncc1Cl | / | / | / | / | 5.8% | /
Cc1ccc(C(=O)NC(=S)Nc2cccnc2Cl)cc1 | 46.7* | -1.9% | -3.0% | 90.8* | 0.3% | -4.7%
COc1cn(CC(=O)Nc2ccc(C)cc2C)c(CN2CCCCC2)cc1=O | / | / | / | / | -1.1% | /
COc1ccc(C(=Cc2cc(OC)c(OC)cc2[N+](=O)[O-])C(=O)O)cc1 | / | / | / | / | 1.4% | /
CCC(C(=O)Nc1cc(C)ccc1C)n1c(=O)c(C(F)(F)F)nc2ccccc21 (configuration not stated) | / | / | / | / | -1.7% | /
CCOc1ccc(C(=O)Nc2ccc(N3CCN(C)CC3)cc2)cc1 | 12.0 | -10.9% | -2.7% | 14.6 | 3.1% | 1.5%
